Measurements as given in PubChem BioAssay AID651616 (The Scripps Research Institute Molecular Screening Center, 2012).
In all, about 5,600 compounds went through this assay and about 4,400 (79%) were called active. No stated cut-off is given here; in the data, active means inhibition above about 27%; inactive means the rest. The set was probably picked from earlier hits. A selection follows.

Molecular target: Fructose-bisphosphate aldolase (Mycobacterium tuberculosis (strain ATCC 25618 / H37Rv)) (UniProt P9WQA3)
Test: M. tuberculosis aldolase blockers, biochemical, fluorescence, strain H37Rv, confirmation (AID 651616);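 further: 0% = vehicle wells and 100% = reference inhibitor wells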
Details: purified M. tuberculosis FBA, fluorescence read-out, at 1 µM, stronger effect = higher value

Fructose-bisphosphate aldolase (Mycobacterium tuberculosis (strain ATCC 25618 / H37Rv)), sequence (P9WQA3 whole entry, looked up): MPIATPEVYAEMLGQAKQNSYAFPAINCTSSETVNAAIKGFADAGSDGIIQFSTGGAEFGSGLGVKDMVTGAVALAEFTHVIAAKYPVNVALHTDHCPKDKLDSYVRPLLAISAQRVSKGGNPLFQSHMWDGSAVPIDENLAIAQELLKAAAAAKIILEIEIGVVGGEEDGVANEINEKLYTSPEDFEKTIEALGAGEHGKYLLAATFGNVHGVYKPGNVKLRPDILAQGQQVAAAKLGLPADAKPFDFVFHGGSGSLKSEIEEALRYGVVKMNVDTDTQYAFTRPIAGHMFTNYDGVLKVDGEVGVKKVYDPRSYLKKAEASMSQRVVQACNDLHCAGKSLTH

Row | SMILES | inhibition
1 | COCC(C)OC(=O)c1c(N)n(CCCN2CCOCC2)c2nc3ccccc3nc12 (configuration not stated) | -0.37% (inactive)
2 | COc1ccc2oc(=O)c(C(=O)NCc3ccccn3)cc2c1 | 10.3% (inactive)
3 | O=C(Nc1ccc2nccnc2c1)c1ccco1 | 692% [above what the read-out allows, likely interference] (active)
4 | COc1ccc(NC(=O)CN(C)C(=O)c2cc(-c3ccc(C)o3)nc3ccccc23)cc1 | 79.1% (active)
5 | CCOC(=O)N1CCC(NC(=O)c2cnn3ccccc23)CC1 | 42.5% (active)
6 | CC[C@@H](C)[C@H](NC(=O)CCc1c(C)c2cc3c4c(oc3c(C)c2oc1=O)CCCC4)C(=O)O | 88.9% (active)
7 | O=C(c1cc(-c2ccc(Cl)s2)nc2ccccc12)N1CCOCC1 | 111% (active)
8 | O=C(NCCCN1CCOCC1)c1cnn2c(-c3ccccc3)cc(-c3ccccc3)nc12 | 96.2% (active)
9 | COc1cc2nc(N3CCN(C(=O)[C@@H]4CCCO4)CC3)nc(N)c2cc1OC | 109% (active)
10 | O=C(NCCc1ccccc1)c1ccc2c(c1)N(Cc1ccccc1)CCS2 | 42.5% (active)
11 | COc1cccc2sc3cc(NCC[C@@H]4CCCN4C)ccc3c(=O)c12 | 77.9% (active)
12 | CC(=O)N1CCN(C(=O)c2cc(-c3ccc(Cl)s3)nc3ccccc23)CC1 | 12.6% (inactive)
13 | CCOc1ccc(-c2nnc(-c3ccco3)o2)cc1 | 106% (active)
14 | Cn1c(-c2ccco2)nc2cc3ccccc3cc21 | 46.4% (active)
15 | CCOC(=O)c1[nH]c2ccc(OC)cc2c1NC(=O)CCN1CCN(Cc2ccccc2)CC1 | 3.58% (inactive)
16 | Cc1cccc(NC(=O)c2sc3nc(N4CCOCC4)c4c(c3c2N)CCCC4)c1 | 108% (active)
17 | CCc1cc(=O)oc2cc(C)cc(OCC(=O)N3CCC[C@@H]3C(=O)O)c12 | 83.3% (active)
18 | C=CCn1cc(-c2cccc(C(F)(F)F)c2)cc(C#N)c1=O | 0.59% (inactive)
19 | Cc1c(OC(C)C(=O)N[C@@H](Cc2ccccc2)C(=O)O)ccc2c3c(c(=O)oc12)CCCC3 (some centres not stated) | 5.53% (inactive)
20 | CC1(C(=O)NCc2ccco2)Cc2c(-c3ccc4c(c3)OCO4)ccnc2O1 (configuration not stated) | 7.76% (inactive)
21 | COc1ccc(-c2cc(C(=O)N(C)Cc3ccccc3)c3ccccc3n2)cc1 | -2.17% (inactive)
22 | COC(=O)c1c(-c2ccsc2)oc2ccc(-c3cc(OC)c(OC)c(OC)c3)cc12 | 2.75% (inactive)
23 | CN(C(=O)c1ccccn1)c1nnc(-c2ccccn2)s1 | 618% [above what the read-out allows, likely interference] (active)
24 | COc1ccc(-c2cc(C(=O)Nc3ccccc3O)c3ccccc3n2)cc1 | 133% (active)
25 | COCCN(CCOC)c1nc(N)c2c(N)nc3c(c2c1C#N)CC(=O)N3Cc1ccc(Cl)cc1 | 89.8% (active)
26 | CC(OC(=O)c1ccccc1NCCO)C(=O)Nc1ccnn1C(C)C (configuration not stated) | 81.6% (active)
27 | Cc1ccc(-c2nc(C#N)c(NCCCn3ccnc3)o2)cc1 | 41.3% (active)
